# Laboratory results as given in PubChem BioAssay (NCI).
# About 79,000 compounds went through this panel and 15% of them were active in at least one assay; those are over-represented in the sample as a whole. A number with no mark means an inactive call. Calls of active or inactive are those of the source. No stated cut-off is given here; in the data, active means growth inhibition above about 70%; inactive means the rest.
# Test: NCI Yeast Anticancer Drug Screen. Data for the mlh1 strain (AID 171);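 further: 0% = growth of vehicle-treated control cultures of the same strain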
# Conditions: S. cerevisiae mlh1 strain growth inhibition, active compounds read high
# Experimental: Growth inhibition of yeast strains with defined genetic alterations is measured as a screen for potential anti-cancer activity. Selected strains with alterations in DNA damage repair or cell cycle control were exposed to compounds and growth inhibition was measured relative to vehicle treated controls. The strain used in this assay is mlh1
Structure (SMILES),growth inhibition (at 1.2 µM) [%],growth inhibition (at 3.7 µM) [%],growth inhibition (at 11.0 µM),growth inhibition (at 33.0 µM),growth inhibition (at 100.0 µM)
O=C1C(Cl)=C(Cl)C(Cl)(Cl)C(Cl)C1(Cl)Cl (stereo not given),12,26,66%,99% (active),99% (active)
On1cnc(=S)c2[nH]cnc21,-6,-14,-28%,-29%,-37%
NC(N)=N/N=C/c1cc(Cl)cc(Cl)c1O,12,9,21%,68%,98% (active)
Cn1c2nc3ccccc3c-2nc2ccccc21,9,46,91% (active),97% (active),97% (active)
Nc1nc(F)nc2c1ncn2C1OC(COP(=O)(O)O)C(O)C1O (stereo not given),0,2,5%,9%,19%
CN(C)CC1CCCc2ccccc2C1=O (stereo not given),23,28,29%,76% (active),95% (active)
CC1OC(OC2CCCc3c(O)c4c(c(O)c32)C(=O)c2ccccc2C4=O)CC(N)C1O (stereo not given),-11,-6,16%,94% (active),99% (active)
Cc1cc(N=C2C=CC(=[N+](C)C)C=C2)c(N)cc1N,1,2,-2%,31%,61%
